AID inh: blocks human AID cytidine deaminase activity; AID deamination FRET fluorescence, UDG-coupled, 4 h; Potency, µM (titrated, usually from 115 µM), actives largely listed as inhibitors; actives 0.32% (n = 91,000); AID 1347428; also: nearly all actives have a fitted effect of over 25% in size
Target sequence (Q9GZX7 whole entry, looked up): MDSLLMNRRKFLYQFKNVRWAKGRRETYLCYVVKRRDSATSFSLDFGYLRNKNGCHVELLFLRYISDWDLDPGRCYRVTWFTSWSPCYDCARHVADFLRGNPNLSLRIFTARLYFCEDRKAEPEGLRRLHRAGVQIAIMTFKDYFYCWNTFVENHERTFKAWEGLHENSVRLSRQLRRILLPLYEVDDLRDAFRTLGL
UDG counterscr: UDG inhibition counter-screen | Potency, µM (series often up to 115 µM), inactives show top-dose activity change, negative = inhibition, usual class: inhibitors | actives 0.14% (n = 91,000) | AID 1347430 | FRET deamination/UDG coupled assay, UDG read, 4 h; also: nearly all actives have a fitted effect of over 65% in size
The depositor's hits bear a star; i = inactive; u = inconclusive; ! = not active in a repeat; [ ] = another dose, or the depositor's remark. Hits are enriched below; roughly 0.4% of the tested compounds scored in any of these assays. Calls follow the shape of the dose curve; as a rule, active = well fitted curve in the direction sought with a large enough effect; inconclusive = small, poorly fitted or top-dose-only effect, or another doubt; inactive = no such curve, though single readings can be large; an effect the other way counts as inactive or inconclusive. % is scaled to controls: 0 for no effect and ±100 for the full control effect; potency is read from the fitted curve at half-maximal effect.

SMILES	AID inh	UDG counterscr
CC(NC(=O)CCCNC(=O)C1CC1)c1ccc(C#N)cc1 (centres undefined)	i	7%
NC(=O)c1ccc(NC(=O)COC(=O)c2cc(=O)[nH]c3ccccc23)cc1	i	-1%
COc1ccc(CCNC(=O)Cn2c(=O)c3cccn3c3ccccc32)cc1OC	i	0%[57.5 µM]
CC(C)c1cccc(Nc2ccc(S(N)(=O)=O)cc2[N+](=O)[O-])c1	i	2%
CC1CCN(S(=O)(=O)c2ccc(NC(=O)C3CC(=O)N(CCc4ccc(F)cc4)C3)cc2)CC1 (centres undefined)	i	89µM*
Cc1cc(-c2ccc(C)c(S(=O)(=O)N3CCCC(C)C3)c2)on1 (centres undefined)	25µM*	12%
COc1ccc(CCN2CCC(CNC(=O)c3cnn(-c4cccc(Cl)c4)c3C3CCN(C(=O)OC(C)(C)C)CC3)CC2)cc1	35µM*	-17%
CC(=O)N1CCc2c(sc3c2c(=O)n(Cc2ccccc2)c(=O)n3Cc2cccc(Cl)c2)C1	32µM*	u
Cc1ccccc1CNC(=O)c1ccc(Nc2cc(-c3ccc(F)cc3)ncn2)cc1	i	11%
CC1Sc2ccc(C(=O)Nc3nc(-c4cccnc4)cs3)cc2NC1=O (centres undefined)	i	-2%
O=C(O)c1cc(Nc2nc(-c3ccccc3)cs2)ccc1O	u	11%
O=C(CCCSc1nc2ccccc2s1)Nc1ccc(F)c(F)c1F	i	8%
CCOc1ccccc1OCCCn1c(-c2ccc(Cl)cc2)nc2ccccc2c1=O	i	-5%
O=C(CCN1CCC(c2ccccc2)C1)c1cccc2ccccc12 (centres undefined)	i	2%
CC(C)Cn1c(/C=C/c2ccc(F)cc2)nc2ccccc21	i	14%
COc1cccc(/C=C/c2nc(C#N)c(NCc3ccco3)o2)c1	i	-8%
COc1ccc(-c2noc(N3CCC(C(=O)N4CCN(c5ccccc5OC)CC4)CC3)n2)cc1	i	u
COc1ccc(Nc2nc3ccccc3nc2NS(=O)(=O)c2ccc(NC(C)=O)cc2)cc1OC	i	-3%
Cc1ccc(CN(C)Cc2ccccc2)o1	i	3%
CCCc1ccc(NC(=O)c2nccnc2N)cc1	i	-4%
Cc1ccc(NC(=O)c2c(C)nc3sc(C(=O)Nc4ccc(F)cc4)c(N)c3c2-c2ccc(Cl)cc2)c(C)c1	32µM*	89µM*
CCN(CC)c1cc(C)c2cc(NC(=O)c3cccc(OC)c3)ccc2n1	79µM*	-18%
COc1cc(OC)cc(C(=O)Nc2ccc3nc(N4CCC(C)CC4)cc(C)c3c2)c1	40µM*	u
Cc1ccccc1/C=C(/C#N)c1nc2ccccc2s1	i	-19%
Cc1ccc(C)c(N(C)C(=O)C2CCN(c3ncnc4c3nc3n4CCCCC3)CC2)c1	79µM*	-10%
SMILES	AID inh	UDG counterscr
CCc1ccc(CSc2nc(-c3ccccc3F)nc3c2Cc2c(CO)cnc(C)c2O3)cc1	i	-2%
CSc1ccccc1C(=O)Nc1ccc(C(C)C)cc1	i	-2%
COc1cccc(C(=O)N2CCN(c3oc(-c4cccs4)nc3C#N)CC2)c1	i	9%
Oc1ccccc1C=NCCOCCN=Cc1ccccc1O	i	-6%
CC(C)c1ccc(S(=O)(=O)c2nnn3c2nc(N2CCN(C)CC2)c2sccc23)cc1	18µM*	19%
Cc1cc(NC(=O)c2oc3c(c2C)-c2[nH]ncc2CC3)ccc1Br	35µM*	-17%[57.5 µM]
Cc1ccc(S(=O)(=O)c2cn(C)c3cc(N4CCCC4)c(F)cc3c2=O)c(C)c1	i	3%
CCOc1ccc(C(=O)c2cn(CC(=O)Nc3ccc4c(c3)OCO4)c3ccc(OCC)cc3c2=O)cc1	i	4%
Cc1ccc(C)c(N2CCN(CCCNC(=O)c3cnn(-c4ccccc4)c3C3CCN(C(=O)OC(C)(C)C)CC3)CC2)c1	i	38%
Cc1ccc(-c2nc3c(c(SCC(=O)N(C)c4ccccc4)n2)Cc2c(CO)cnc(C)c2O3)cc1	u	3%
CCc1ccc(S(=O)(=O)c2nnn3c2nc(N2CCC(C(N)=O)CC2)c2cc(Cl)ccc23)cc1	25µM*	-14%
CCc1ccc(-c2nc3c(c(SCc4ccccc4)n2)Cc2c(CO)cnc(C)c2O3)cc1	i	-7%
COc1cccc(-c2nc(N3CCCCCC3)c3ccccc3n2)c1O	u	89µM*
Cc1cc(C)cc(NC(=O)COCc2cc(-c3ccc4c(c3)OCO4)on2)c1	u	79µM*
CC(C)Oc1cccc(C2CC(=O)Nc3nc(N)sc32)c1 (centres undefined)	28µM*	-14%
Cc1ccc(-c2nc(SCC(=O)N3CCCC3c3ccc4c(c3)OCCCO4)n[nH]2)cc1 (centres undefined)	i	-2%
CC(=O)N1CCc2c(sc3nc(SCC(C)C)n(-c4ccc(F)c(Cl)c4)c(=O)c23)C1	i	0%
Cc1nn(-c2ccc3nnc(C)n3n2)c2c1C(c1cccc(OC(C)C)c1)CC(=O)N2 (centres undefined)	i	11%
COc1ccc(Nc2nc3ccccc3nc2NS(=O)(=O)c2ccc(Cl)cc2)cc1OC	79µM*!	-5%
COc1ccc(-c2cc(C(F)(F)F)nc(S(=O)(=O)CCC(=O)Nc3ccccc3F)n2)cc1	i	-6%
O=S1(=O)c2ccccc2N(Cc2ccc(F)cc2)c2ccccc21	u	-17%
O=C(O)CCNC(=O)C(F)(F)C(F)(F)C(F)(F)C(F)(F)C(F)(F)C(F)(F)F	i	10%
Cc1ccc(C)c(OCC(=O)Nc2ccc(Br)cc2C(=O)O)c1	56µM*	2%
COc1ccc2nc(Nc3nc(-c4ccccc4)cc(=O)[nH]3)nc(C)c2c1	i	0%
COc1cc2c(=O)c(C(=O)c3ccc(C)c(C)c3)cn(Cc3ccc(F)cc3)c2cc1OC	45µM*	-20%
SMILES	AID inh	UDG counterscr
COc1ccc(C(=O)NCc2cccc(OC)c2)cc1	i	2%
Cc1ccc(-c2noc(CN(C(=O)COc3cc(C)cc(C)c3C)C(C)C)n2)cc1	79µM*	-19%
CCOc1ccc(CCNC(=O)c2nc(-c3cccc(F)c3)n3c2CCCCC3)cc1OCC	18µM*	u
N#Cc1ccc(NCc2ccccc2Cl)cc1	i	-3%
C=CCNCc1ccsc1	i	-11%
CCC(C)Cn1c(/C=C/c2ccccc2)nc2ccccc21 (centres undefined)	u	79µM*
COc1ccc(N(C)C(=O)c2cn(C3CCCCC3)c(=O)c3c2c2ccccc2n3C)cc1	40µM*	u
CCN(CC)S(=O)(=O)c1ccc(N/N=C/c2ccc(C)s2)c([N+](=O)[O-])c1	i	2%
O=C(O)CC1C(=O)NCCN1CC1CCCCC1 (centres undefined)	i	-1%
CC(Oc1ccc(C(=O)c2ccccc2)cc1)C(=O)N1CCc2ccccc21 (centres undefined)	i	79µM*
O=C1CCCC2=C1C(c1ccc(C(F)(F)F)cc1)C1=C(N2)c2ccccc2C1=O (centres undefined)	i	-1%
CC1CCN(S(=O)(=O)c2cc3c4c(c2)CC(=O)N4CCC3)CC1	i	-25%
COc1ccccc1Cc1nc2ccccc2nc1SCC(=O)N1CCc2ccccc21	i	0%
Cc1ccc(NC(=O)CSc2nc3c(=O)[nH]cnc3n2C)cc1F	i	-6%
CCCCCSc1nc2sc3c(c2c(=O)n1-c1ccccc1)CCN(C(C)=O)C3	25µM*	-22%
CCOc1cc(/C=C/C(=O)c2ccccc2Cl)cc(Cl)c1O	i	-8%
CC(O)CNc1nc2c(c(=O)n(C)c(=O)n2C)n1Cc1ccccc1 (centres undefined)	i	-8%
CC(=O)N1CCc2c(sc3c2c(=O)n(Cc2ccccc2)c(=O)n3Cc2ccc(Cl)cc2)C1	i	1%

Compound activity as filed in PubChem BioAssay.
